According to ChEMBL document CHEMBL1961873, “Compounds: GSK PKIS; Assays: Nanosyn kinase panel” (2012):

The compounds below were run against Macrophage colony-stimulating factor 1 receptor (Homo sapiens) (UniProt P07333). Conditions: at 1 µM.
Macrophage colony-stimulating factor 1 receptor (Homo sapiens), sequence (P07333 whole entry): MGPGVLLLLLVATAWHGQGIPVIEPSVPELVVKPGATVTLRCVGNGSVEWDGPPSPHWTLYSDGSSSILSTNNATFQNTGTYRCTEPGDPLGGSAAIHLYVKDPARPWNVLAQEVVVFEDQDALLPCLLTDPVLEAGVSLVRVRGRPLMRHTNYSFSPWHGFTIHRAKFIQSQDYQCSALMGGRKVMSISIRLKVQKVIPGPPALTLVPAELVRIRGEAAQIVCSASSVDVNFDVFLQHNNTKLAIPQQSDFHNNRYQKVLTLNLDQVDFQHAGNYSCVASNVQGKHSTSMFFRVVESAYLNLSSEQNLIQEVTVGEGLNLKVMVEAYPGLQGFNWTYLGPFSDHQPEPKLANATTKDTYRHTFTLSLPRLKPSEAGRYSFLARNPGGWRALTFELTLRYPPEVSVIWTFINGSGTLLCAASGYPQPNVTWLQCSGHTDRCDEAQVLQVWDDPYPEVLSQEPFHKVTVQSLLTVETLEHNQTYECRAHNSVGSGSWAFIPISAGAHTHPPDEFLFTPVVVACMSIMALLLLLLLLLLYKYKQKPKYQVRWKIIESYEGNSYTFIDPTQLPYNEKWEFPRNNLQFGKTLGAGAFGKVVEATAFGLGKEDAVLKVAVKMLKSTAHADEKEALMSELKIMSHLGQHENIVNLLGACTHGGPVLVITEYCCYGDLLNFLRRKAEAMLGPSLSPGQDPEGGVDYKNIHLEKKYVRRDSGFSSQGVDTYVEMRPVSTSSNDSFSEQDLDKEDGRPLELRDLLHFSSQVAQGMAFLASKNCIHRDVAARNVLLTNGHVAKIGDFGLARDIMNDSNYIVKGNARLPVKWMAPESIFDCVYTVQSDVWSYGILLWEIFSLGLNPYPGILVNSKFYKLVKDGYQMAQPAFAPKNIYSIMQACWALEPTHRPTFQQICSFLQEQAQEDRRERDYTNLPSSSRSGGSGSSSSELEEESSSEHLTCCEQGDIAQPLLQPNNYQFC
`Cc1nc(-c2ccccc2)n2nc(NCCCN3CCOCC3)ncc12` showed an inhibition of 10.9%.
With `[O-][S+]1CCN(Cc2ccc(-c3ccc4ncnc(Nc5ccc(OCc6ccccc6)c(Cl)c5)c4c3)o2)CC1` the inhibition was 0.13%.
For `Oc1cccc(-c2nc(-c3ccccc3)[nH]c2-c2ccncc2)c1`, the inhibition was 5.02%.
`Nc1nccc(-c2c(-c3ccc(F)cc3)ncn2CCCN2CCOCC2)n1` showed an inhibition of 1.51%.
Work on `Cc1ccc(Nc2ccnc(Nc3cccc(C(N)=O)c3)n2)cc1O` yielded an inhibition of 49.9%.

What follows are compounds tested against Tyrosine-protein kinase Fyn (Homo sapiens) (UniProt P06241). Conditions: at 0.1 µM.
Tyrosine-protein kinase Fyn (Homo sapiens), sequence (P06241 2-537 limits assumed): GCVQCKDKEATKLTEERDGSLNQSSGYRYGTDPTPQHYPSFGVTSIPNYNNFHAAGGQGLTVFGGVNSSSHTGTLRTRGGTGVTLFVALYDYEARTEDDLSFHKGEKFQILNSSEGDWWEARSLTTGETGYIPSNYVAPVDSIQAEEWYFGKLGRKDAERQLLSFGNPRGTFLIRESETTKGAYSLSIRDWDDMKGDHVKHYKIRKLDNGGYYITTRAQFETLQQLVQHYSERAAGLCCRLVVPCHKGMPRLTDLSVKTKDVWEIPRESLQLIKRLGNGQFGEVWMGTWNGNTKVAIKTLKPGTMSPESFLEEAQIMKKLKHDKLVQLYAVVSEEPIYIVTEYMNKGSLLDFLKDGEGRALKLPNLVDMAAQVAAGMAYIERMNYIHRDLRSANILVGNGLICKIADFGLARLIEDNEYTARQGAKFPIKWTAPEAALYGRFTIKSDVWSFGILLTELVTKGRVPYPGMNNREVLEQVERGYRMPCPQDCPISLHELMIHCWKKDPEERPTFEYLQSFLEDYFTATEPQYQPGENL
For `CCn1c(-c2nonc2N)nc2c(C#CC(C)(C)O)nc(OCCNC)cc21`, the inhibition was 1.14%.
`COC(=O)Nc1nc2cc(Oc3ccc(NC(=O)Nc4cccc(Br)c4)cc3)ccc2[nH]1` showed an inhibition of 3.15%.
With `Nc1nccc(-c2c(-c3ccc(F)cc3)nn3cc(C(F)(F)F)ccc23)n1` the inhibition was 0.43%.
Work on `CN(C)CCCn1c(-c2nonc2N)nc2cnccc21` yielded an inhibition of 2.62%.
Work on `COc1cc(Nc2nccc(-c3cnn4ncccc34)n2)cc(OC)c1` yielded an inhibition of 7.87%.
Compound `C[C@@H](Oc1cc(-n2cnc3ccc(OC[C@@H](O)CO)cc32)sc1C(N)=O)c1ccccc1Cl` has an inhibition of 0.14%.
`N#Cc1cccc(Nc2nccc(-c3cnn4ncccc34)n2)c1` showed an inhibition of 6.76%.
Compound `COc1cc(/C=N/Nc2ncnc3c2cnn3C(C)C)ccc1O` has an inhibition of 8.53%.
For `Nc1ccc(C#Cc2cncnc2Nc2ccc(OCc3cccc(F)c3)c(Cl)c2)cc1`, the inhibition was 1.67%.
Work on `Cc1ccc2c(c1)/C(=N/Nc1ccc(S(N)(=O)=O)cc1)C(=O)N2` yielded an inhibition of 1.22%.
`NC(=O)c1cccc(Nc2nccc(Nc3cccc(F)c3)n2)c1` showed an inhibition of 7.98%.
In the case of `NS(=O)(=O)c1ccc(NC=C2C(=O)Nc3ccc4ncsc4c32)cc1`, the inhibition is reported as 5.49%.
